Measurements published in PubChem BioAssay AID1159580 (chemical genetic matrix, 2015).
Several values for one entry are separate records, joined by “and”; a condition that tells them apart may be missing. Identical values can stand only once. About 2,000 (36%) of roughly 5,500 compounds were called active. Roughly 18% stayed inconclusive and do not appear here. Cut-off read from the data, not from the text of the source: active = normalized growth mostly below about 0.91 (no sharp cut-off); inconclusive = no clear call, values can overlap the other calls; inactive = mostly above about 0.92. This is one part of the list.

Experiment: chemical genetic growth profiling, strain panel (AID 1159580);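 note: tested at 20 µM; growth read once vehicle control cultures reached saturation at 30 °C; 1 = growth at the plate median or of vehicle wells; lower values mean less growth of the strain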
Conditions: S. cerevisiae deletion strains, growth OD

Measured: normalized growth

Oc1c(Cl)cc(Cl)c(Cl)c1Cc1c(O)c(Cl)cc(Cl)c1Cl
active: locus YAL021C, strain ccr4, active compounds read low 0.0649 | locus YAL026C, strain drs2, active compounds read low 0.0639 | locus YAL030W, strain snc1, active compounds read low 0.0572 | locus YBL061C, strain skt5, active compounds read low 0.0628 | locus YBR009C, strain hhf1, active compounds read low 0.0575 | locus YBR021W, strain FUR4, active compounds read low 0.0863 | locus YBR023C, strain chs3, active compounds read low 0.0623 | locus YBR171W, strain sec66, active compounds read low 0.0838 | locus YBR229C, strain ROT2, active compounds read low 0.0457 | locus YBR231C, strain swc5, active compounds read low 0.0612 | locus YBR279W, strain paf1, active compounds read low 0.0633 | locus YCL011C, strain gbp2, active compounds read low 0.0558 | locus YCL016C, strain dcc1, active compounds read low 0.0684 | locus YCL029C, strain bik1, active compounds read low 0.0602 | locus YCL061C, strain MRC1, active compounds read low 0.064 | locus YCL069W, strain vba3, active compounds read low 0.0605 | locus YCR088W, strain abp1, active compounds read low 0.0632 | locus YDL005C, strain med2, active compounds read low 0.0765 | locus YDL035C, strain GPR1, active compounds read low 0.0447 | locus YDL040C, strain nat1, active compounds read low 0.0596 | locus YDL074C, strain BRE1, active compounds read low 0.0681 | locus YDL101C, strain DUN1, active compounds read low 0.0525 | locus YDL185W, strain tfp1, active compounds read low 0.0761 | locus YDL192W, strain arf1, active compounds read low 0.0596 | locus YDR001C, strain nth1, active compounds read low 0.0623 | locus YDR069C, strain doa4, active compounds read low 0.0643 | locus YDR101C, strain arx1, active compounds read low 0.0573 | locus YDR137W, strain rgp1, active compounds read low 0.108 | locus YDR159W, strain sac3, active compounds read low 0.111 | locus YDR162C, strain NBP2, active compounds read low 0.0454 | locus YDR195W, strain ref2 0.126 | locus YDR297W, strain sur2, active compounds read low 0.0566 | locus YDR318W, strain mcm21, active compounds read low 0.0637 | locus YDR334W, strain swr1, active compounds read low 0.0669 | locus YDR335W, strain msn5, active compounds read low 0.061 | locus YDR388W, active compounds read low 0.0571 | locus YDR392W, strain spt3, active compounds read low 0.0734 | locus YDR502C, strain sam2, active compounds read low 0.0651 | locus YEL003W, strain gim4, active compounds read low 0.0558 | locus YEL037C, strain rad23, active compounds read low 0.0567 | locus YEL061C, strain CIN8 (second series), active compounds read low 0.0634 | locus YEL061C, strain CIN8, active compounds read low 0.0485 | locus YER015W, strain faa2, active compounds read low 0.065 | locus YER016W, strain bim1, active compounds read low 0.0638 | locus YER110C, active compounds read low 0.0729 | locus YER111C, strain swi4, active compounds read low 0.0725 | locus YER155C, strain BEM2 (second series), active compounds read low 0.0878 | locus YER155C, strain BEM2, active compounds read low 0.0604 | locus YER167W, strain BCK2, active compounds read low 0.0476 | locus YFR010W, strain ubp6, active compounds read low 0.0712 | locus YGL078C, strain dbp3, active compounds read low 0.108 | locus YGL086W, strain mad1, active compounds read low 0.0548 | locus YGL167C, strain pmr1, active compounds read low 0.0813 | locus YGL173C, strain kem1, active compounds read low 0.0685 | locus YGL227W, strain vid30, active compounds read low 0.0622 | locus YGL240W, strain doc1, active compounds read low 0.0737 | locus YGL248W, strain PDE1, active compounds read low 0.0447 | locus YGL253W, strain hxk2, active compounds read low 0.0537 | locus YGR135W, strain pre9, active compounds read low 0.0633 | locus YGR252W, strain gcn5, active compounds read low 0.179 | locus YHR013C, strain ard1, active compounds read low 0.108 | locus YHR027C, strain rpn1, active compounds read low 0.0624 | locus YHR030C, strain SLT2, active compounds read low 0.0509 and 0.0952 | locus YHR079C, strain IRE1 (second series), active compounds read low 0.0571 | locus YHR079C, strain IRE1, active compounds read low 0.137 | locus YHR094C, strain hxt1, active compounds read low 0.0585 | locus YHR129C, strain ARP1, active compounds read low 0.0547 | locus YHR142W, strain chs7, active compounds read low 0.0728 | locus YHR200W, strain rpn10, active compounds read low 0.0603 | locus YIL066C, strain RNR3, active compounds read low 0.0457 | locus YIL073C, strain SPO22, active compounds read low 0.0959 | locus YIL125W, strain kgd1, active compounds read low 0.0781 | locus YIR030C, strain dcg1, active compounds read low 0.0579 | locus YJL092W, strain hpr5, active compounds read low 0.0606 | locus YJL095W, strain BCK1 (second series), active compounds read low 0.0579 | locus YJL095W, strain BCK1, active compounds read low 0.0575 and 0.0959 | locus YJL115W, strain asf1, active compounds read low 0.0753 | locus YJL129C, strain trk1, active compounds read low 0.0909 | locus YJL134W, strain LCB3, active compounds read low 0.0469 | locus YJL154C, strain vps35, active compounds read low 0.0611 | locus YJL164C, strain tpk1, active compounds read low 0.0591 | locus YJL166W, strain qcr8, active compounds read low 0.0615 | locus YJL168C, strain set2, active compounds read low 0.0584 | locus YJL187C, strain SWE1 (second series), active compounds read low 0.0437 | locus YJR043C, strain POL32, active compounds read low 0.0543 | locus YJR066W, strain TOR1, active compounds read low 0.0109 | locus YKL009W, strain mrt4, active compounds read low 0.13 | locus YKL068W, active compounds read low 0.0876 | locus YKL085W, strain MDH1 (second series), active compounds read low 0.0638 | locus YKL085W, strain MDH1, active compounds read low 0.0638 | locus YKL160W, strain elf1, active compounds read low 0.0626 | locus YKL190W, strain CNB1, active compounds read low 0.0457 | locus YKR001C, strain vps1, active compounds read low 0.064 | locus YKR026C, strain gcn3, active compounds read low 0.063 | locus YKR091W, strain srl3, active compounds read low 0.058 | locus YLL001W, strain dnm1, active compounds read low 0.0618 | locus YLL026W, active compounds read low 0.0568 | locus YLL041C, strain sdh2, active compounds read low 0.0572 | locus YLR027C, strain aat2, active compounds read low 0.0557 | locus YLR039C, strain RIC1, active compounds read low 0.101 | locus YLR058C, strain SHM2, active compounds read low 0.0462 | locus YLR102C, strain apc9, active compounds read low 0.0599 | locus YLR113W, strain HOG1, active compounds read low 0.119 | locus YLR221C, strain rsa3, active compounds read low 0.064 | locus YLR258W, strain gsy2, active compounds read low 0.0646 | locus YLR262C, strain YPT6 (second series), active compounds read low 0.0785 | locus YLR262C, strain YPT6, active compounds read low 0.114 | locus YLR268W, strain sec22, active compounds read low 0.0689 | locus YLR320W, strain mms22, active compounds read low 0.0782 | locus YLR330W, strain CHS5, active compounds read low 0.0515 | locus YLR342W, strain FKS1 (second series), active compounds read low 0.0549 | locus YLR342W, strain FKS1, active compounds read low 0.0674 | locus YLR357W, strain rsc2, active compounds read low 0.132 | locus YLR370C, strain arc18, active compounds read low 0.0635 | locus YLR371W, strain rom2, active compounds read low 0.0617 | locus YLR384C, strain iki3, active compounds read low 0.0627 | locus YLR418C, strain cdc73, active compounds read low 0.102 | locus YML016C, strain PPZ1, active compounds read low 0.0443 | locus YML032C, strain rad52, active compounds read low 0.0719 | locus YML120C, strain ndi1, active compounds read low 0.0723 | locus YML124C, strain tub3, active compounds read low 0.0588 | locus YMR058W, strain fet3, active compounds read low 0.06 | locus YMR078C, strain ctf18, active compounds read low 0.0715 | locus YMR125W, strain sto1, active compounds read low 0.0705 | locus YMR129W, active compounds read low 0.0593 | locus YMR205C, strain PFK2, active compounds read low 0.0865 | locus YMR223W, strain ubp8, active compounds read low 0.064 | locus YMR231W, strain pep5, active compounds read low 0.0739 | locus YMR307W, strain GAS1, active compounds read low 0.095 | locus YNL067W, strain RPL9B, active compounds read low 0.0449 | locus YNL071W, strain lat1, active compounds read low 0.0618 | locus YNL183C, strain NPR1, active compounds read low -0.000219 | locus YNL209W, strain ssb2, active compounds read low 0.0615 | locus YNL233W, strain BNI4, active compounds read low 0.0507 | locus YNL248C, strain rpa49, active compounds read low 0.0739 | locus YNL250W, strain rad50, active compounds read low 0.232 | locus YNL271C, strain bni1, active compounds read low 0.0767 | locus YNL298W, strain CLA4, active compounds read low 0.0832 | locus YNL307C, strain MCK1, active compounds read low 0.0665 | locus YNL322C, strain KRE1 (second series), active compounds read low 0.0815 | locus YNR049C, strain mso1, active compounds read low 0.0574 | locus YNR052C, strain pop2, active compounds read low 0.0618 | locus YOL147C, strain pex11, active compounds read low 0.0569 | locus YOR001W, strain rrp6, active compounds read low 0.0782 | locus YOR061W, strain CKA2, active compounds read low 0.0448 | locus YOR069W, strain VPS5, active compounds read low 0.0463 | locus YOR070C, strain gyp1, active compounds read low 0.0582 | locus YOR080W, strain dia2, active compounds read low 0.0666 | locus YOR083W, strain WHI5, active compounds read low 0.065 | locus YOR106W, strain vam3, active compounds read low 0.0665 | locus YOR136W, strain idh2, active compounds read low 0.0719 | locus YOR144C, strain elg1, active compounds read low 0.0552 | locus YOR184W, strain ser1, active compounds read low 0.075 | locus YOR231W, strain MKK1, active compounds read low 0.112 | locus YOR265W, strain rbl2, active compounds read low 0.065 | locus YOR270C, strain vph1, active compounds read low 0.0914 | locus YOR290C, strain snf2, active compounds read low 0.0645 | locus YOR316C, strain cot1, active compounds read low 0.0584 | locus YPL051W, strain arl3, active compounds read low 0.0639 | locus YPL078C, strain atp4, active compounds read low 0.0652 | locus YPL106C, strain sse1, active compounds read low 0.1 | locus YPL240C, strain hsp82, active compounds read low 0.0579 | locus YPL256C, strain CLN2, active compounds read low 0.116 | locus YPR119W, strain clb2, active compounds read low 0.0624 | locus YPR141C, strain kar3, active compounds read low 0.0848 | locus YPR163C, strain tif3, active compounds read low 0.0697 | locus YPR167C, strain met16, active compounds read low 0.0631 | strain wtn01, active compounds read low 0.0656
